The list is not random: actives were taken first. Their share in the collection is about 1.6%.
KCNQ2 pot = potentiators of rat KCNQ2 potassium channel; CHO-K1 KCNQ2, FluxOR thallium flux fluorescence; active compounds read high; AID 2239, 2010; 0.54% of 310,000 active; B-score at 10 µM; Potassium voltage-gated channel subfamily KQT member 2 (Rattus norvegicus), O88943;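 active means fluorescence ratio B-score at least 3 SD of library B-scores, with initial fluorescence B-score within 3 of them, cut at about 5.3 in these data; same plate scores as AID 2156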;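 further: B-score of peak minus minimum over baseline fluorescence ratio after K+ and Tl+ stimulus; positive B-score means potentiation of KCNQ2 with more thallium influx and brighter signal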
KCNQ2 block = rat KCNQ2 potassium channel inhibitors, primary screen, cell-based, CHO-K1, FluxOR thallium flux, B-score; Potassium voltage-gated channel subfamily KQT member 2 (Rattus norvegicus), O88943; 20 min; active compounds read low; B-score at 10 µM; 1.1% of 310,000 active;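 active means fluorescence ratio B-score at most minus 3 library SDs, with starting brightness B-score within 2 library SDs, cut at about -5.5 in these data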
Kir21 conf inh = mouse Kir2.1 channel blockers, retest, confirmation, cell-based, FluxOR thallium flux, duplicate; shares compounds with KCNQ2 pot; Kir2.1-expressing cells, FluxOR thallium flux fluorescence; active compounds read low; Tl flux remaining, % of negative control (active compounds read low), % at 10 µM; 41% of 2,300 active;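 active means Primary-screen hit whose thallium flux fell at least 3 control SD below untreated wells in both duplicates, with normal baseline fluorescence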;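 further: 0% = blank wells without stimulus and 100% = stimulated no-compound controls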
Target sequence (P35561 whole entry, looked up): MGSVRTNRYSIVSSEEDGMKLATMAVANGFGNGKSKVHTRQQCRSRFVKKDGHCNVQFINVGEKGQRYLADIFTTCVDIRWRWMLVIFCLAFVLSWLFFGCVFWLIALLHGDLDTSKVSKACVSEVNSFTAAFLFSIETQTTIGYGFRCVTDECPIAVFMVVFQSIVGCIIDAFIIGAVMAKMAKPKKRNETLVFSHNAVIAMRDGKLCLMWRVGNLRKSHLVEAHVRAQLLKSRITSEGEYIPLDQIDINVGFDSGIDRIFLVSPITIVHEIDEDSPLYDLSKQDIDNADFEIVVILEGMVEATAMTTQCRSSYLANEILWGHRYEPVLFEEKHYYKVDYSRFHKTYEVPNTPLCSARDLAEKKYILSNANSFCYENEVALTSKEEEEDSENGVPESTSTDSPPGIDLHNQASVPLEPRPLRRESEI
HEK293 Tl flux = alters thallium flux in parental HEK293 cells, Kir2.1 counter-screen; shares compounds with KCNQ2 pot; FluxOR thallium flux fluorescence; 0% = unstimulated blank wells; FluxOR signal as % of negative control (100 = no effect), % at 10 µM; 19% of 2,300 active; AID 2105;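 active means dye signal at least 3 control SD above or below untreated wells in both duplicates, raw fluorescence within 3, either direction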;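 further: percent is based on the flux ratio of peak minus minimum fluorescence over baseline F0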
CHO-K1 Tl ctr = nonspecific thallium flux increase in parental CHO-K1, confirmation, counter-screen for KCNQ2 potentiator project, cell-based, FluxOR thallium flux, duplicate. AID 2282, 2010. activity increase over 3SD of controls, % at 10 µM. parental CHO-K1 cells, FluxOR thallium flux fluorescence; zero = vehicle mean+3SD, 100% = vehicle-minus-blank window. 43% of 1,200 active. shares compounds with KCNQ2 pot;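 active means signal rise of at least 3 SD above the untreated control mean, in both duplicate wells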;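 further: counter screen of KCNQ2 potentiator hits so any rise reflects channel-independent effects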
KCNQ1 sel pot = human KCNQ1 channel potentiation off-target, confirmation, selectivity assay for KCNQ2 potentiator project, cell-based, CHO, FluxOR thallium flux; 28% of 1,200 active; CHO KCNQ1 stable, FluxOR thallium flux fluorescence; beyond 3SD, as % of vehicle-control signal; AID 2283, 2010; activation over 3SD threshold, % at 10 µM; shares compounds with KCNQ2 pot;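 active means fluorescence ratio rise of at least 3 SD of vehicle wells above their mean, in both replicate wells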;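 further: 0% = vehicle mean plus 3 SD and 100% = vehicle minus unstimulated blank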
KCNQ2 pot confirm = rat KCNQ2 channel potentiators, confirmation, cell-based, CHO, FluxOR thallium flux, duplicate; 68% of 1,200 active; shares compounds with KCNQ2 pot; CHO-KCNQ2 cells, FluxOR thallium flux fluorescence; potentiation, less the hit threshold, % at 10 µM;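 active means fluorescence ratio rising 3 SD or more over the vehicle control mean in both replicates, plus primary screen hit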;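 further: peak minus minimum thallium fluorescence divided by baseline after K/Tl stimulus; 0% = vehicle mean plus 3 SD and 100% = vehicle minus unstimulated blank difference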
Kir2-1 sel = mouse Kir2.1 channel activation off-target, confirmation, selectivity assay for KCNQ2 potentiator project, cell-based, HEK293, FluxOR thallium flux; activity over 3SD threshold, % at 10 µM; 2% of 1,200 active; shares compounds with KCNQ2 pot; HEK293 Kir2.1, FluxOR thallium flux fluorescence; AID 2345, 2010;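 active means fluorescence ratio rise of at least 3 SD above the vehicle-control mean, seen in both replicates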;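 further: 0% = vehicle mean plus 3 SD and 100% = vehicle minus no-stimulus blank window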
KCNQ2 W236L pot = potentiators of retigabine-insensitive KCNQ2 W236L, mechanism study for KCNQ2 potentiator project, cell-based, rat KCNQ2 W236L, CHO, automated patch clamp. shares compounds with KCNQ2 pot. automated patch clamp current. current increase over 3SD of negative controls (%), active compounds read high, % at 25 µM. 10% of 940 active;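 active means current increase at least 3 SD of the untreated controls above them in both duplicate recordings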
The depositor's hits bear a star; i = inactive; / = not tested or not shown.

SMILES | KCNQ2 pot | KCNQ2 block | Kir21 conf inh | HEK293 Tl flux | others
CCN(Cc1ccccc1)C(=O)CCS(=O)(=O)c1ccc2c(c1)n(C)c(=O)c(=O)n2C | 0.12 | i | / | /
N#Cc1ccc(CSc2nnc(Cc3cccs3)n2Cc2ccco2)cc1 | / | i | 53.0%* | i
O=C(Nc1ccccc1N1CCCC1)c1ccc(Cl)cc1Cl | / | i | / | /
COc1cccc(CNC(=O)C2CC(=O)N(C3CCCCC3)C2)c1 (configuration not stated) | 2.07 | i | / | /
C/C(=N\NC(=O)CCn1nnc2ccccc21)c1cccs1 | / | i | / | /
CCCc1nc(SCC(=O)NCc2ccco2)c2c(=O)n(C)c(=O)n(C)c2n1 | 2.5 | i | / | /
COc1ccc(C(=O)NNC(=O)C(=O)Nc2ccc(C)cc2)cc1 | 27.8* | i | i | 234.0%* | CHO-K1 Tl ctr=5.7*;KCNQ1 sel pot=-5.9;KCNQ2 pot confirm=7.6*;Kir2-1 sel=-28.8;KCNQ2 W236L pot=i
CC(C)(C)NCC(O)Cn1cc(C=O)c2ccccc21 (configuration not stated) | 1.67 | i | / | /
Cc1cccc(/C=N/n2c(COc3ccccc3)n[nH]c2=S)c1 | 6.02* | i | i | 158.5%* | CHO-K1 Tl ctr=-8.4;KCNQ1 sel pot=-13.6;KCNQ2 pot confirm=0.0*;Kir2-1 sel=-38.4;KCNQ2 W236L pot=i
CCCCCCCCC/C(=N\O)c1ccccn1 | 24.3* | i | i | 66.5%* | CHO-K1 Tl ctr=-25.1;KCNQ1 sel pot=-3.8;KCNQ2 pot confirm=19.6*;Kir2-1 sel=-42.0;KCNQ2 W236L pot=i
O=C1NC2(Nc3ccccc31)C(=O)Nc1ccccc12 (configuration not stated) | 0.11 | i | / | /
CCc1cc(=O)oc2cc(C)cc(OCC(=O)NC(Cc3ccc(Cl)cc3)C(=O)O)c12 (configuration not stated) | / | i | / | /
Cc1cccc(/C(N)=N/OC(=O)Cc2ccccc2)c1 | 3.04 | i | / | /
c1ccc(CN2CCN(CCOCCOc3cccc4ccccc34)CC2)cc1 | / | i | 19.0%* | i
COc1cc(CNc2ccc(C(=O)O)cc2)cc(Br)c1OCC(=O)NC(C)(C)C | / | i | / | /
COc1ccc(CNCC(O)COc2ccc(C)cc2[N+](=O)[O-])cc1 (configuration not stated) | / | i | 26.5%* | i
Cc1ccc(NS(=O)(=O)c2ccc(C(=O)N3CC(C)CC(C)C3)cc2)cc1 (configuration not stated) | 2.84 | i | / | /
C/C=C/c1ccc(OCC(O)CN2CCCCC2CC)c(OC)c1 (configuration not stated) | / | i | / | /
C=CCNCCCCOc1c(Cl)cc(C)cc1Br | 0.5 | i | 35.0%* | i
O=C(CCn1cccn1)N1CCCC(N2CCN(c3cccc(C(F)(F)F)c3)CC2)C1 (configuration not stated) | 0.75 | i | / | /
CCn1cc(CCC(=O)NCc2ccccc2OC)c2ccccc21 | 0.26 | i | 49.5%* | i
COc1ccc(C(=O)C(c2ccccc2)N2CCOCC2)cc1 (configuration not stated) | 1.18 | i | / | /
CCn1c2ccccc2c2cc(Nc3cc(C)nc4ncnn34)ccc21 | 0.69 | i | 67.0%* | i
CCOC(=O)N1CCN(C(=O)COc2ccc3ccccc3c2Br)CC1 | 8.69* | i | i | i | CHO-K1 Tl ctr=13.1*;KCNQ1 sel pot=17.8*;KCNQ2 pot confirm=11.4*;Kir2-1 sel=-30.4;KCNQ2 W236L pot=i
Cc1c(CC(=O)NCC(=O)O)c(=O)oc2cc3c(cc12)CCC(C)(C)O3 | / | i | / | /
SMILES | KCNQ2 pot | KCNQ2 block | Kir21 conf inh | HEK293 Tl flux | others
Cc1nnc(NC(=O)C23CC4CC(CC(C4)C2)C3)s1 | 0.05 | i | / | /
CCc1ccc(C(=O)CSC2=C(C#N)C(c3ccco3)C(C(C)=O)=C(C)N2)cc1 (configuration not stated) | 9.8* | i | i | i | CHO-K1 Tl ctr=112.8*;KCNQ1 sel pot=-11.0;KCNQ2 pot confirm=-5.2;Kir2-1 sel=-24.4
COc1ccc(C(C)NCCC(c2ccc(OC(C)C)cc2)c2ccccc2OC)cc1 (configuration not stated) | -6.6 | -6.6* | 56.5%* | i
CCC/C(O)=C1\C(=O)CCCC1=NCCc1c(C)[nH]c2ccc(OC)cc12 | 0.48 | i | / | /
CCCCCCCCn1c2c(c(=N)c3ccccc31)CCC2 | -5.74 | -5.74* | 13.5%* | i
COc1ccc(C(OCC(O)CNCCc2ccc(S(N)(=O)=O)cc2)c2ccc(OC)cc2)cc1 (configuration not stated) | 0.06 | i | / | /
CCC(=O)N1CCCc2cc(S(=O)(=O)CCC(=O)Nc3ccccc3C)ccc21 | / | i | / | /
O=C1CCCN1CC(O)CS(=O)(=O)Cc1ccc(Cl)c(Cl)c1 (configuration not stated) | / | i | / | /
CC1Cc2ccccc2N1C(=O)COC(=O)CCc1nc2ccccc2c(=O)[nH]1 (configuration not stated) | 1.1 | i | / | /
NC(=O)C1CCN(Cc2cccc(OCc3ccccc3)c2)CC1 | 0.01 | i | / | /
CC/C(C)=N\Nc1nc(-c2cc3cc(OC)ccc3oc2=O)cs1 | / | i | / | /
Cc1csc(NC(=O)c2ccc(Cl)nc2)n1 | 1.58 | i | / | /
Cc1ccc(NC(=O)c2cccs2)cc1 | 0.09 | i | / | /
O=C(NCc1ccc(F)cc1)C1CCN(S(=O)(=O)c2cccc3nonc23)CC1 | / | i | / | /
CCCCCN(C(=O)CCC(=O)OCc1ccc(Cl)cc1Cl)c1c(N)n(CCCC)c(=O)[nH]c1=O | 0.14 | i | / | /
COc1ccc(C(CCNC(C)c2ccccc2)C(C)C)cc1 (configuration not stated) | 0.56 | i | 47.5%* | i
Cn1c(O)c(N=Nc2ccccc2)c2ccccc21 | 0.09 | i | / | /
Oc1ccc(Br)cc1/C=N/n1c(C2CCCCC2)n[nH]c1=S | 7.39* | i | i | i | CHO-K1 Tl ctr=69.7*;KCNQ1 sel pot=-11.7;KCNQ2 pot confirm=-15.9;Kir2-1 sel=-19.1
CCCc1c2c(cc3c(=O)cc(C(=O)OCC)oc13)CCCC2 | / | i | / | /
Cc1ccc2oc(C(=O)N(Cc3ccc(N(C)C)cc3)CC3CCCO3)c(C)c2c1 (configuration not stated) | / | i | / | /

Bioassay records (PubChem BioAssay)
